Screens as filed in PubChem BioAssay.
HT1080-NT tox: kills 2HG-producing HT-1080-NT fibrosarcoma cells; HT-1080-NT fibrosarcoma viability, CellTiter-Glo ATP luminescence, 48 h; Potency, µM (titrated, usually from 46.1 µM), without a hit: top-dose activity, negative = less viability, most hits filed as cytotoxic; 1.6% of 360,000 active; AID 686970;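 further: NT is the 2HG producing partner of a matched IDH1 knockdown line; 0% = DMSO-treated cells and -100% = media-only wells without cells; nearly all actives have a fitted effect of over 55% in size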
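750 cells/well, RPMI + 5% FBS; 2 h settle, compound pin-transfer, 48 h at 37 degrees C. CellTiter-Glo 10 min RT, luminescence. Normalized to DMSO and media-only wells.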
KB-3-1 tox: KB-3-1 parental cell cytotoxicity | Potency, µM (titrated, usually from 46.1 µM), usual class: cytotoxic | KB-3-1 viability, CellTiter-Glo ATP luminescence, 72 h | AID 1347075 | 1.4% of 400,000 active; further: nearly all actives have a fitted effect of over 60% in size
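Parental KB-3-1 viability, qHTS format: 72 h compound exposure, 37 °C; CellTiter-Glo; media-only wells and DMSO plates as controls; concentration-effect fits on corrected data.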
HT1080 IDH1KD tx: toxicity to HT-1080 IDH1 knockdown cells (counter line). HT-1080 IDH1 knockdown viability, ATP luminescence, 48 h. Potency, µM (series often up to 46.1 µM), for inactives: at the top dose activity, negative = toxicity, most hits filed as cytotoxic. 2% of 360,000 active;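 further: 0% = DMSO wells and -100% = cell-free medium wells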
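After a 2 h attachment period, IDH1KD HT-1080 cells took pin-transferred compound for 48 h at 37 °C; ATP-based luminescence after 10 min room-temperature reagent incubation reported viability.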
KB-V1 MDR tox: kills drug-selected multidrug resistant KB-V1 cells; KB-V1 MDR cells viability, CellTiter-Glo, 72 h; Potency, µM (top dose mostly 46.1 µM), most hits filed as cytotoxic; 3.4% of 400,000 active; further: nearly all actives have a fitted effect of over 60% in size
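Following 72 h at 37 degrees C with compound, KB-V1 cell viability was read by CellTiter-Glo luminescence, medium being phenol-red-free DMEM plus 10% FBS; concentration-response parameters came from normalized, curve-fitted qHTS data.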
Active calls of the source: *; i = inactive; ? = inconclusive; . = no result shown; [ ] = dose if it differs, or a comment. Shown are actives, neighbours in structure and some others; about 5.7% of the full set was active somewhere. The call rests on the fitted dose curve; in most records, active means well fitted curve in the direction sought with a large enough effect; inconclusive means small, poorly fitted or top-dose-only effect, or another doubt; inactive means no such curve, though single readings can be large; an effect the other way counts as inactive or inconclusive. Unless noted, on the % scale 0 is the no-effect control and ±100 the full control effect; potency means the concentration at half of the fitted maximal effect.

SMILES	HT1080-NT tox	KB-3-1 tox	HT1080 IDH1KD tx	KB-V1 MDR tox
CCc1c(C)sc(NC(=O)CCc2ccc(OC)cc2)c1C(N)=O	2%	i	-1%	21µM*
Cn1c(NCc2ccccc2F)nc2cc(-c3ccsc3)sc2c1=O	?	?	-26%	?
COc1cc(OC)c2cc(C(=O)N/N=C/c3cccc(OC)c3O)[nH]c2c1	?	?	9.2µM*	?
CCCN1CNc2c(c(=O)[nH]c(=S)n2CCc2ccsc2)C1	15%	.	20%	.
COc1ccc(OC(C)C(=O)NCc2nc(-c3cccc(C)c3)no2)cc1 (stereo not drawn)	.	i	.	i
Oc1ccc(C[C@H]2CNC(=S)N2CC2CCCN2C[C@H](Cc2ccccc2)N2C[C@H](Cc3ccc(O)cc3)N(CC3CCCCCC3)C2=S)cc1 (stereo partly drawn)	-23%	?	?	?
COc1cccc(N2CCN(C(=O)CCc3c(C)nc4c(c3C)c(=O)n(C)c(=O)n4C)CC2)c1	.	i	.	i
Cc1cccc(Nc2nc(N)nc(CN3CCC(C(N)=O)CC3)n2)c1C	13%	i	13%	i
O=C(CCCCn1c(=O)c2ccccc2n(Cc2cccc(Cl)c2)c1=O)NCc1ccc2c(c1)OCO2	.	?	.	i
CCCc1cc(=O)[nH]c(SCc2nc3ccc([N+](=O)[O-])cc3[nH]2)n1	9.2µM*	?	15µM*	i
O=C(COc1ccccc1C(=O)Nc1ccccc1)Nc1cccc(Br)c1	.	i	.	i
CCOC(=O)C1(Cc2cccc(OC)c2)CCN(Cc2cccc(OC)c2O)CC1	?	?	?	5.2µM*
COc1ccc2cc(C#N)c(SCC(=O)N3CCCC3)nc2c1	-3%	?	5%	?
CCN(c1ccccc1)S(=O)(=O)c1cc(C(=O)Nc2cccc(Cl)c2)ccc1F	?	?	?	21µM*
COc1ccccc1CNC(=O)c1cnc2sc(N3CCCCC3)nn2c1=O	.	i	.	?
COc1ccc(C(=O)COc2nc(C)cc(C)c2C#N)cc1	-9%	?	11%	13µM*
COc1ccc(CCNc2ncnc3c2c(C)c(C)n3CCO)cc1OC	6%	i	1%	i
CN(C)CCNc1ncnc2c1cnn2-c1ccc(Cl)cc1	21µM*	?	?	?
CNc1cc(C(=O)O)nc2ccccc12	.	?	.	i
CC(C)Cn1c(SCC(=O)NC2CC2)nc2ccccc21	-1%	i	-3%	?
Cc1nn2c(N3CCN(CCO)CC3)c3c(nc2c1-c1ccccc1)CCCC3	18µM*	i	?	i
Cc1cccc2cc(CN(CCN(C)C)C(=S)Nc3ccccc3)c(=O)[nH]c12	-13%	i	-20%	23µM*
Cc1ccc2c(Sc3ccc(Cl)cc3)c(C(=O)NCCC(C)C)[nH]c2c1	.	i	.	i
O=[N+]([O-])c1ccc(Sc2cc[n+]([O-])c3ccccc23)c([N+](=O)[O-])c1	16µM*	i	18µM*	?
CCOc1ccc(CCNC(=O)c2cc3cccc4c3n2CCS4)cc1	.	i	.	i
SMILES	HT1080-NT tox	KB-3-1 tox	HT1080 IDH1KD tx	KB-V1 MDR tox
Fc1ccccc1N=C1NN=C(c2ccccc2)CS1	13µM*	?	?	?
COc1cc(NC(=O)Nc2nc(C(N)C(C)C)cs2)cc(OC)c1OC (stereo not drawn)	16µM*	i	?	i
Cc1nc2c(OCc3ccc(C#N)cc3)cccn2c1N(C)Cc1cccs1	-27%	?	-23%	15µM*
CCOc1cc(/C=C(/C#N)C(=O)Nc2ccc(O)cc2)cc(Br)c1O	1.8µM*	1µM*	2.3µM*	?
O=C(O)c1ccc(-c2nc3ccccc3[nH]2)cc1	1%	i	1%	i
Cc1cccc2cc(CN(CC3CCCO3)C(=S)NCc3ccco3)c(=O)[nH]c12 (stereo not drawn)	-27%	i	?	4.1µM*
CN(C)C(=O)C1(c2ccccc2)CCN(S(=O)(=O)c2ccccc2)CC1	-4%	?	-4%[9.24 µM]	21µM*
Cc1ccc(Cl)c(NC(=O)CCl)c1Cl	-27%	23µM*	-10%	i
CC(C)(C)OC(=O)N1CCC(c2c(C(=O)NC3CCCCC3)cnn2-c2cccc(F)c2)CC1	.	i	.	i
COc1ccc(CCNC(=O)c2ccc3c(c2)c(C)c(C)n3Cc2ccccc2)c(OC)c1OC	.	i	.	i
CC1(C)CC(=O)C=C(C#CC2(O)CCCCC2)C1	5.2µM*	23µM*	13µM*	16µM*
COc1ccc([C@H]2C[C@H](n3cc(-c4ccc(F)cc4)nn3)[C@@H](O)CN2Cc2cccs2)cc1	4%	i	2%	i
N#CC1=C(SCC(=O)c2ccc(Cl)cc2)NC2=C(C(=O)CCC2)C1c1ccco1 (stereo not drawn)	18µM*	?	18µM*	i
CCC(C)c1ccc(NC(=O)C2CCCN(c3ncccn3)C2)cc1 (stereo not drawn)	?	10µM*	?	7.9µM*
CCOc1ccc(CNC(=O)c2cc3c(s2)-c2ccccc2OC3)cc1	.	i	.	i
COc1ccc2c(CN(C)c3ccccc3)cc(=O)oc2c1	-2%	i	-1%	18µM*
CCOC(=O)N1CCC(NC(=O)C2CCCN(C(=O)c3cc4sccc4n3C)C2)CC1 (stereo not drawn)	8%	i	1%	?
CNc1c(Cl)cc(C=O)cc1Cl	.	?	.	i
Cc1cc(C)n(-c2nc(N(C)C)nc(N(C)C)n2)n1	7.1µM*	i	6.3µM*	i
CCN(C(=O)C(=O)Nc1ccc2nc3n(c(=O)c2c1)CCCCC3)c1ccc(F)cc1	.	i	.	i
COc1ccc(NC(=O)CN(C)S(=O)(=O)c2ccc(Cl)cc2)cn1	12%	i	15%	i
C=C(C)Cn1c(SCC(=O)Nc2ccccc2C)nc2sc3c(c2c1=O)CCCC3	.	i	.	i
Cc1ccc(NC(=O)Cn2nnc(C(=O)NCc3cccs3)c2N)cc1	?	i	?	i
Cc1ccc(NC(=O)CN(C)C(=O)Cc2coc3cc(C)c(C)cc23)cc1	0%	i	-6%	i
CCOc1nc(NC(=O)NS(=O)(=O)Oc2cccc(F)c2)nc(-c2ccccc2)n1	.	i	.	i
O=C1C=C(Nc2ccc(Cl)cc2Cl)CC(c2ccco2)C1 (stereo not drawn)	3.7µM*	6.5µM*	2.3µM*	7.3µM*
